The nature of test [1]: small molecules captured by biotinylated probe aFSTL3 – biochemical, small-molecule microarray, fluorescence 635/667, stem cell growth factor project, primary screen (AID 1064).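 Also: measures binding of the biotinylated anti-FSTL3 antibody to printed compounds.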 The following applies: higher = more signal.
Test [2] is described as follows: binders from COS7 lysate, DM2A8 probe, primary screen, torsin A project, cell lysate, small-molecule microarray, fluorescence 635/667 (AID 1065). Particulars: higher = more signal, COS7 lysate expressing mutant human TOR1A.
Test [3] in a line: small molecules captured by biotinylated probe aFGF2 – biochemical, small-molecule microarray, fluorescence 635/667, stem cell growth factor project, primary screen (AID 1067).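 Also: measures binding of biotinylated aFGF2 protein to printed compounds on slides; z-score merges feature fluorescence and signal-to-noise across triplicate slides.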 The following applies: higher = more signal.
Test [4] can be described thus: small molecules captured by biotinylated probe aFGF10 – biochemical, small-molecule microarray, fluorescence 635/667, stem cell growth factor project, primary screen (AID 1071).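 Also: score merges 667 nm spot intensity and signal to noise from triplicate slides.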 Particulars: higher = more signal.
The target in test [5] is Neurogenic locus notch homolog protein 2 (Homo sapiens) (UniProt Q04721). As to the kind of experiment: small molecules binding Notch2 protein – biochemical, small-molecule microarray, 635 nm fluorescence, stem cell growth factors, primary screen (AID 1073). Particulars: higher = more signal.
Neurogenic locus notch homolog protein 2 (Homo sapiens), sequence (Q04721 whole entry, looked up, canonical isoform): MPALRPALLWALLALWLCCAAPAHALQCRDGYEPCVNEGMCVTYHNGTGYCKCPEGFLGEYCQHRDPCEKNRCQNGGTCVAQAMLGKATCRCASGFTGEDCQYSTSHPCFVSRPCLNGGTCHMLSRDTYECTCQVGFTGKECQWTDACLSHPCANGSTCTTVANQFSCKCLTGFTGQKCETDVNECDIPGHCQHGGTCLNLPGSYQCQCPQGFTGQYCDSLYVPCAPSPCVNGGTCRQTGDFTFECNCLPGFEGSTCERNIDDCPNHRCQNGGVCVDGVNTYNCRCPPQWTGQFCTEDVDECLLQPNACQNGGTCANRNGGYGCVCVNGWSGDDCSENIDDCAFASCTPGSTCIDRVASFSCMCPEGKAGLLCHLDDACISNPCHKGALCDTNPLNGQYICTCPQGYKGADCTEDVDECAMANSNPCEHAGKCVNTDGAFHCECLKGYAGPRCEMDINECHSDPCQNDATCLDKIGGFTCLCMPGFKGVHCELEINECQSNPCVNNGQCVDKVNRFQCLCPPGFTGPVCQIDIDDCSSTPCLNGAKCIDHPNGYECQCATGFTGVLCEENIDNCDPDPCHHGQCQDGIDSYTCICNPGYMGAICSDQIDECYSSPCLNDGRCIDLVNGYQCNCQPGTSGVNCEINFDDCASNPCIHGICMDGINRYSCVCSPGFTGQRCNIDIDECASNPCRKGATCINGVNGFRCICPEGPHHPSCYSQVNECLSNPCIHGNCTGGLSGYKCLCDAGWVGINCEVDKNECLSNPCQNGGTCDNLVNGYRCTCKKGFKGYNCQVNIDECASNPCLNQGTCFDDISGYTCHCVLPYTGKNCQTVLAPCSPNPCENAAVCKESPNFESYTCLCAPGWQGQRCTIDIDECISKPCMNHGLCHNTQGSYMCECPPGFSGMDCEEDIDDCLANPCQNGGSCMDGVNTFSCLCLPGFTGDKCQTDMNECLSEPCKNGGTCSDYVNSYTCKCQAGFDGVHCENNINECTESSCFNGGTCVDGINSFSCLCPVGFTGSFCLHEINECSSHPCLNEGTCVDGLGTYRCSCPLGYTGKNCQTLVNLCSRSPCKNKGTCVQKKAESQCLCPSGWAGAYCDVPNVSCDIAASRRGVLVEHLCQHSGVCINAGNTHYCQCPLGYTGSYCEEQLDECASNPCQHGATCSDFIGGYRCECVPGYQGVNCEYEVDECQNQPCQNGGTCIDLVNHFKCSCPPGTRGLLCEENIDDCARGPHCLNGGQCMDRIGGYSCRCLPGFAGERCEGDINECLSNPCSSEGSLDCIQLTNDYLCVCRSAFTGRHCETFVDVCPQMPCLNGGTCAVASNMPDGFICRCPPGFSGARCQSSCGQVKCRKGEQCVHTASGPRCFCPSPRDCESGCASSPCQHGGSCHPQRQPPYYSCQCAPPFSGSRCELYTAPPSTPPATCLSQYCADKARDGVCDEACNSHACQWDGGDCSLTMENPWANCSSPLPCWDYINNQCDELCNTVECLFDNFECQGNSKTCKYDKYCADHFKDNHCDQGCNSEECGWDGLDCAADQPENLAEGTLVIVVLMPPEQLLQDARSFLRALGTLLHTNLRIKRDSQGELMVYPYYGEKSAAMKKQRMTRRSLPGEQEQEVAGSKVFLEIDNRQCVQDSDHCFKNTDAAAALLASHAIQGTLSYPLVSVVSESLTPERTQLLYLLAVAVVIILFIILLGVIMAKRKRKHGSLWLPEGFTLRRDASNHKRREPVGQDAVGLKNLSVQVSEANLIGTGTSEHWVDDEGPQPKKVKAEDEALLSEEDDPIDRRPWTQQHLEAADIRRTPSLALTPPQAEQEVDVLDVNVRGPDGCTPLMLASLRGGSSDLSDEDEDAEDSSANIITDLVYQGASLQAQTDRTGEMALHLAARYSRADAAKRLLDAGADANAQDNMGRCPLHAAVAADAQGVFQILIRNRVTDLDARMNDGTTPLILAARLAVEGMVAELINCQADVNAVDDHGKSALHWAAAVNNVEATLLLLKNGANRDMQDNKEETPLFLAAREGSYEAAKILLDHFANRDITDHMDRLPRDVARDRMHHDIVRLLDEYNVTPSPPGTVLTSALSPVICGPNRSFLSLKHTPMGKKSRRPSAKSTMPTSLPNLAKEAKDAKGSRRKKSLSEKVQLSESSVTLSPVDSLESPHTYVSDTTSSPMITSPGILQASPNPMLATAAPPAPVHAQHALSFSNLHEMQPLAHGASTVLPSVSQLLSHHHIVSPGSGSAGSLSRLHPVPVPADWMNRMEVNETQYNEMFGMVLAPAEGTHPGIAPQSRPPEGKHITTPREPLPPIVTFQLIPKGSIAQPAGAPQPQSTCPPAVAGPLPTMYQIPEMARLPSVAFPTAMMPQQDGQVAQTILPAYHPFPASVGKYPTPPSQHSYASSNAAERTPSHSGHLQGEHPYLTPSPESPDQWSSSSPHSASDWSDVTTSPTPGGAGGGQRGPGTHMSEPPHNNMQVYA
Test [6] deals with Pro-neuregulin-1, membrane-bound isoform (Homo sapiens) (UniProt Q02297). As to the kind of experiment: small molecules binding neuregulin-1 protein – biochemical, small-molecule microarray, fluorescence 635/667, psychiatric disease protein project, primary screen (AID 1075).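 Also: score combines 667 nm spot fluorescence with signal to noise.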 Particulars: NRG1 binding, 635 nm fluorescence, higher = more signal.
Pro-neuregulin-1, membrane-bound isoform (Homo sapiens), sequence (Q02297 whole entry, looked up, the tested form may be a part, canonical isoform): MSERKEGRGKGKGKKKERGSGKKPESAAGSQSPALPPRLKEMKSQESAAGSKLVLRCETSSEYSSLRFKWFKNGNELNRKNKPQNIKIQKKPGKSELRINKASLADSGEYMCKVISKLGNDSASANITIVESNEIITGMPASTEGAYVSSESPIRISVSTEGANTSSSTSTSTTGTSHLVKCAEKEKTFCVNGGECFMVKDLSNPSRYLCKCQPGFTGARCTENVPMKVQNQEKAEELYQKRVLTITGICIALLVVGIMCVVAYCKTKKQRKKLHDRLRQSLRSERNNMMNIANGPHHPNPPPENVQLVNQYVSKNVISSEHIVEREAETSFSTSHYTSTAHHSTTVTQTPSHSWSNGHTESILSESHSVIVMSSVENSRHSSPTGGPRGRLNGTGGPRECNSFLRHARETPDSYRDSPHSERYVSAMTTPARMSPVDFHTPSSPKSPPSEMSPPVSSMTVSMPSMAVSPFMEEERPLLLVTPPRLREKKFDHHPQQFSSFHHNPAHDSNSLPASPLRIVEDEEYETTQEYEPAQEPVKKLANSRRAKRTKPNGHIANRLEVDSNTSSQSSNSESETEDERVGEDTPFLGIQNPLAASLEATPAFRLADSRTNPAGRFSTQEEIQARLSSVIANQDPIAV
Test [7] concerns Neuregulin-1 EGF-like domain. As to the kind of experiment: small molecules binding NRG1 EGF domain – biochemical, small-molecule microarray, 635 nm fluorescence, primary screen (AID 1081).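 Also: binding of the protein to compounds printed on small-molecule microarray slides.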 The following applies: higher = more signal.
The nature of test [8]: FRG1 expression reporter modulators in myotubes – cell-based, C2C12 myotubes, firefly/Renilla luciferase, luminescence, FRG1 inhibition for FSHD, primary screen (AID 1084). Particulars: FRG1 promoter luciferase, higher = more signal, called active from +8 up or from −8 down.
Test [9] can be described thus: small molecules captured by biotinylated probe aFST – biochemical, small-molecule microarray, fluorescence 635/667, stem cell growth factor project, primary screen (AID 1086).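 Also: score merges 667 nm fluorescence with signal-to-noise of each printed compound spot.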 The following applies: higher = more signal.
The nature of test [10]: binders of probe aHhip on microarray, primary screen, stem cell growth factor project, biochemical, small-molecule microarray, fluorescence 635/667 (AID 1087).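 Also: score merges spot fluorescence at 667nm with spot signal to noise ratio.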 The following applies: higher = more signal.
Test [11] deals with PRMT1 (protein arginine N-methyltransferase 1). As to the kind of experiment: small molecules binding arginine methyltransferase PRMT1 – biochemical, small-molecule microarray, 635 nm fluorescence, primary screen (AID 1088).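 Also: binding of Prmt1 protein to compounds spotted on small-molecule microarray slides.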 The following applies: higher = more signal.
Test [12] in a line: growth effects on S. cerevisiae YJM789 – YJM789 clinical isolate, OD600, 24 h, basal, primary screen (AID 1089).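 Also: growth of clinical yeast isolate S. cerevisiae YJM 789 seeded 1000 cells per well; test concentration not given here.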 Particulars: higher = more signal, called active from +8 up or from −8 down.
The nature of test [13]: S. pombe growth modifiers, basal conditions – strain 972, OD600, 24 h, no modulator, primary screen (AID 1090).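 Also: basal condition with compound alone and no growth modifier present; test concentration not given here.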 The following applies: S. pombe 972 growth, higher = more signal, called active from +8 up or from −8 down.
The nature of test [14]: budding yeast growth modifiers under rapamycin – strain BY4716, OD600, 96 h, primary screen (AID 1091). Also: test concentration not given here. The following applies: S. cerevisiae BY4716 + rapamycin, higher = more signal, called active from +8 up or from −8 down.
The target of test [15] is Torsin-1A-interacting protein 2 (Homo sapiens) (UniProt Q8NFQ8). As to the kind of experiment: small molecules binding lysate-expressed LULL1 – cell lysate, human LULL1 lysate, 635/667 nm fluorescence, primary screen (AID 1092).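 Also: score merges per-feature 667 nm fluorescence with signal-to-noise.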 Particulars: small-molecule microarray, hLULL1 lysate binding, 635 nm fluorescence; higher = more signal.
Torsin-1A-interacting protein 2 (Homo sapiens), sequence (Q8NFQ8 whole entry, looked up): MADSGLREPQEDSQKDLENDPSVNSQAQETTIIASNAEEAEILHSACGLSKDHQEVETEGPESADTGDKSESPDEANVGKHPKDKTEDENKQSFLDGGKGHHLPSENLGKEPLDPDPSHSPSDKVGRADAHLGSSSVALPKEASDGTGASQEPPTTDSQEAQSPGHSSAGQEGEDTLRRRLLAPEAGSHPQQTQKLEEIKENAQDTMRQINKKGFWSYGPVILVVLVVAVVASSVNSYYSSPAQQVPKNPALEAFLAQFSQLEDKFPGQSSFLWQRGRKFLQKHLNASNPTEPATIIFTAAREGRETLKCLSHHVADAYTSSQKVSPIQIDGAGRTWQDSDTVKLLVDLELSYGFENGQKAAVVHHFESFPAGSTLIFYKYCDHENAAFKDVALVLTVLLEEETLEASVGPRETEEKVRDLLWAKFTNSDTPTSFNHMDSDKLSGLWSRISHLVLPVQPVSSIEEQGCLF
Test [16] is described as follows: optical density change of DRC41 E. coli – strain DRC41, OD650, 24 h, E. coli filamentation project, primary screen (AID 1093).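 Also: MC1000 strain lacking acrAB efflux and sulA so SOS filamentation is blocked; test concentration not given here.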 Particulars: E. coli DRC41 growth, higher = more signal, called active from +8 up or from −8 down.
The nature of test [17]: probe aLefty2 binding to arrayed compounds – biochemical, biotinylated probe, 635/667 nm fluorescence, primary screen (AID 1094).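 Also: score merges spot fluorescence near 667 nm with spot signal-to-noise ratio.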 Particulars: small-molecule microarray, higher = more signal.
Test [18] has as its system Noggin (protein binding on small-molecule microarray). As to the kind of experiment: small molecules binding Noggin protein – biochemical, 635/667 nm fluorescence, primary screen (AID 1095).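 Also: score merges 667 nm feature fluorescence with signal to noise over triplicate slides.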 Particulars: 635 nm fluorescence, higher = more signal.
Test [19] deals with Neurogenic locus notch homolog protein 3 (Homo sapiens) (UniProt Q9UM47). As to the kind of experiment: small molecules binding NOTCH3 protein – biochemical, 635/667 nm fluorescence, primary screen (AID 1096). Particulars: small-molecule microarray, 635 nm fluorescence, higher = more signal.
A short description of test [20]: probe aEGFR binding to arrayed compounds – biochemical, biotinylated probe, 635/667 nm fluorescence, primary screen (AID 1097).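 Also: probe is a biotinylated anti-EGFR antibody binding compounds printed on slides; score combines fluorescence near 667 nm and signal to noise of each spot.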 The following applies: small-molecule microarray, higher = more signal.

Active and inactive are the calls of the source.

Turning to `C=C[C@H](OC)[C@@H](OC(=O)Nc1ccc(OC)cc1)c1ccc(O)c(F)c1`, the composite z-score in test [1] is 0.348; in [2] it was 0.242; in test [3] it was -0.175; in [4] it was -0.827; in [5], -1.31; in [6], 1.11. Besides, the composite z-score was 0.804 in [7]; -0.922 in [9]; -0.0994 in test [10]; 0.148 in test [11]; 1.89 in [15]; -0.21 in test [17]. The composite z-score in test [18] was -0.932; in [19] it was -0.363; in test [20], -0.335. Further, the z-score was 2.95 (inactive) in test [8]; 0.337 (inactive) in test [12]; -1.18 (inactive) in test [13]; 1.3 (inactive) in test [14]; 0.512 (inactive) in test [16].
Take `CN1C(=O)C2C=CC(C(O)c3ccco3)N(Nc3ccccc3)C2C1=O` (stereo not given): the composite z-score in test [1] was determined as 0.034; in test [2], 0.438; in [3], 0.0772; in [4], 0.321; in test [5], 1.06; in test [6] it was 1.51. Moreover, the composite z-score in [7] is 1.28; in test [9], -0.104; in [10] it was -0.0581; in [11], 0.941; in test [15] it was 2.52; in test [17], 0.0569. Further, the composite z-score in test [18] was 0.139; in test [19] it was 0.275; in test [20], -0.0976. For the same compound, the z-score in test [8] is 0.0122 (inactive); in test [12] it was 0.312 (inactive); in test [13], 0.899 (inactive); in [14], 1.74 (inactive); in test [16] it was -1.37 (inactive).
In the case of `COC(=O)[C@@]1(Cc2ccc(OC)cc2)[C@H]2c3cc(C(=O)N(C)C)n(CCc4ccccn4)c3C[C@H]2CN1C(=O)c1ccccc1`, the composite z-score in test [1] was 1.63; in test [2], -0.0525; in test [3] it was 0.638; in test [4], 0.402; in [5], 1.61; in test [6] it was 0.428. The composite z-score is 1.05 in test [7]; 1.38 in test [9]; 0.47 in test [10]; -0.663 in test [11]; 2.5 in [15]; 1.09 in test [17]. The composite z-score was -0.307 in test [18], 0.0532 in test [19] and 0.865 in [20]. In addition, the z-score in [8] was 0.845 (inactive); in test [12] it was 0.735 (inactive); in [13] it was 1.55 (inactive); in test [14], 2.81 (inactive); in test [16], -0.901 (inactive).
On to `O=C1N[C@@H](Cc2ccccc2)C(=O)N2[C@@H]1C[C@@H](C(=O)O)[C@H]2c1cccc(OCCO)c1`, for which the composite z-score was found to be 0.0693 in test [1]; 0.571 in [2]; 0.0127 in test [3]; 0.801 in [4]; 0.399 in [5]; 1.54 in test [6]. For the same compound, the composite z-score in [7] is 1.38; in [9], 0.166; in [10], -0.0237; in test [11] it was 1.56; in test [15], 1.06; in [17] it was -0.0206. The composite z-score in test [18] was 1.43; in test [19], 0.611; in test [20], -0.071. For the same compound, the z-score in test [8] is 9.18 (active); in [12], 0.809 (inactive); in [13], -0.66 (inactive); in test [14] it was -0.276 (inactive); in test [16] it was 1.18 (inactive).
For `C=C(C)[C@@H]1CC=C(C(O)C2C=CC3C(=O)N(c4ccccc4)C(=O)C3N2Nc2ccccc2)CC1` (stereo not given in full), the composite z-score worked out at 1.08 in [1]; 0.881 in test [2]; 0.364 in test [3]; 0.929 in [4]; 1.26 in test [5]; 1.57 in test [6]. Also, the composite z-score is 1.28 in [7]; 1.54 in test [9]; 1.07 in test [10]; 1.55 in test [11]; 3.32 in test [15]; 0.467 in [17]. Moreover, the values for the composite z-score in test [18], in test [19] and in test [20] were 0.302, 1.05 and 0.34, respectively. Further, the z-score is -0.441 (inactive) in test [8]; 0.0118 (inactive) in test [12]; 0.0527 (inactive) in [13]; 0.0587 (inactive) in [14]; -0.784 (inactive) in [16].

Source of the values: PubChem BioAssay.
